Results: PubChem BioAssay (NCATS)
Records with an inconclusive call do not appear. Where a call stands in place of a potency, no number is given. Unmarked numbers belong to inactive results. Activity calls are given as the source filed them. Calls follow the shape of the dose curve; as a rule, active = well fitted curve in the direction sought with a large enough effect; inconclusive = small, poorly fitted or top-dose-only effect, or another doubt; inactive = no such curve, though single readings can be large; an effect the other way counts as inactive or inconclusive.

Columns and labels:
[1] = target: Cellular tumor antigen p53 (Homo sapiens) (UniProt P04637); experiment: Primary qHTS for small molecule compounds that upregulate eGFP-tagged delta133p53alpha (in N-terminal) cells. (AID 2060322); conditions: NCI-H358 eGFP-delta133p53alpha fluorescence, 24 h; activation: active compounds read high; also: nearly all actives have a fitted effect of over 75% in size; also: potency is read from the fitted curve at half-maximal effect;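 as to activation: cells pre-induced with doxycycline then dosed without doxycycline; series mostly up to about 56 µM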
Summary of the method: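 NCI-H358 cells pre-induced 24 h with 10 ng/ml doxycycline for eGFP-delta133p53alpha, plated dox-free and exposed 24 h at 37C to titrated compounds. Fixed, Hoechst-stained; gated GFP peak intensity by laser scanning cytometry, normalized to DMSO (0%) and 57.5 uM 5-azacytidine (100%).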

[2] = target: Aldehyde dehydrogenase, mitochondrial (Homo sapiens) (UniProt P05091); experiment: qHTS for Inhibitors of the Aldehyde Dehydrogenase Family (ALDH2) Primary screen (AID 2061308); also: nearly all actives have a fitted effect of over 55% in size
[3] = target: Retinaldehyde dehydrogenase 3 (Homo sapiens) (UniProt P47895); experiment: qHTS for Inhibitors of the Aldehyde Dehydrogenase Family (ALDH1A3) Primary screen (AID 2061315)

Sequence of Cellular tumor antigen p53 (Homo sapiens) (P04637 whole entry, looked up): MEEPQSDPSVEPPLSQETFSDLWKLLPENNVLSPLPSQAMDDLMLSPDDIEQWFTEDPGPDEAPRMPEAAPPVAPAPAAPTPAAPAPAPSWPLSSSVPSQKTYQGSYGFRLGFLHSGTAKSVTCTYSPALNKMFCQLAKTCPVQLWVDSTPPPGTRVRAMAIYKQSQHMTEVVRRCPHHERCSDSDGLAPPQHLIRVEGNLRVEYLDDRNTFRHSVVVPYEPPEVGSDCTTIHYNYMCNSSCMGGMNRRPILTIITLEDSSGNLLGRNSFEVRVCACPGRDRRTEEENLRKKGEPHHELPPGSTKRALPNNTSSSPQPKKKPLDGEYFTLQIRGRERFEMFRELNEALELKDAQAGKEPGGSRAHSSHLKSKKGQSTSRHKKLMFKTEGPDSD

Row | Structure (SMILES) | activation [1] [%] | Potency [2] | Potency [3] | Potency [1]
1 | CC1(C)C(=O)N2c3ccccc3[C@]3(CC(n4cnc5ccccc5c4=O)C(=O)O3)[C@H]2N1O (some centres undefined) | 1.53 | inactive | inactive | –
2 | Cc1cccc(/C=N/Nc2cc(N3CCOCC3)n3nc(-c4ccncc4)cc3n2)c1 | – | inactive | inactive | 19 µM (active)
3 | CC(C)(C)c1nnc(NS(=O)(=O)c2ccccc2)s1 | 11.7 | inactive | inactive | –
4 | C=CCc1cc(OC)c(OC(C)C(O)c2ccc(O)c(OC)c2)c(OC)c1 (centres undefined) | 4.46 | inactive | inactive | –
5 | COc1ccc(/C=C/C(=O)O[C@H]2[C@H](O[C@H]3[C@@H]4C=CO[C@@H](O[C@@H]5O[C@H](CO)[C@@H](O)[C@H](O)[C@H]5O)[C@@H]4[C@@]4(CO)O[C@@H]34)O[C@@H](C)[C@H](O)[C@H]2OC(C)=O)cc1 | -0.763 | inactive | inactive | –
6 | OCC(CO)(CO)NCC(O)Cn1c2ccc(Cl)cc2c2cc(Cl)ccc21 (centres undefined) | – | inactive | inactive | 23.9 µM (active)
7 | OC[C@H]1O[C@@H](Oc2ccccc2)[C@H](O)[C@@H](O)[C@@H]1O | -0.893 | inactive | inactive | –
8 | COc1c2c(c(C)c3c1C(=O)OC3)OC1(C)CC(O)C34OC(O)(CCC3(C)C1C2)OC4(C)C (centres undefined) | -6.87 | inactive | inactive | –
9 | C/C=C1/C[N+](C)([O-])C2Cc3c([nH]c4ccccc34)C(=O)CC1C2C(=O)OC (centres undefined) | -9.82 | inactive | inactive | –
10 | Cc1cc(CNC(=O)c2cc(C(=O)NCc3ccc(F)c(C)c3)ncn2)ccc1F | 1.67 | inactive | inactive | –
11 | COc1cc(C)c(C(=O)NC2C(C)OC(OC3CCC(C)C4C3C=C(C)C3/C(C)=C\CC/C(C)=C/C5(C)C=C(C(=O)O)C(C)CC56OC(=O)/C(=C(\O)C34C)C6=O)C(O)C2(C)O)c(O)c1 (centres undefined) | 3.82 | inactive | inactive | –
12 | CCCCCCCOc1cc2c(cc1/C(C)=C/c1ccc(C(=O)O)cc1)C(C)(C)CCS2(=O)=O | 3 | inactive | inactive | –
13 | C/C=C/C[C@@H](C)[C@@H](O)[C@H]1C(=O)N[C@@H](CC)C(=O)N(C)CC(=O)N(C)[C@@H](CC(C)C)C(=O)N[C@@H](C(C)C)C(=O)N(C)[C@@H](CC(C)C)C(=O)N[C@@H](C)C(=O)N[C@H](C)C(=O)N(C)[C@@H](CC(C)C)C(=O)N(C)[C@@H](CC(C)C)C(=O)N(C)[C@H](C(C)C)C(=O)N1C | 11.5 | inactive | inactive | –
14 | CC(=O)NC1C(OC2CCC3(C)C(CCC4(C)C3CC=C3C5CC(C)(C)CCC5(C(=O)O)C(O)CC34C)C2(C)C)OC(CO)C(O)C1O (centres undefined) | 1.53 | inactive | inactive | –
15 | OCC1=C[C@@H](O)[C@@H]2C=CO[C@@H](O[C@@H]3O[C@H](CO)[C@@H](O)[C@H](O)[C@H]3O)[C@H]12 | -32.8 | inactive | inactive | –
16 | COC(=O)C1=CO[C@@H](O)C2C(CO)=CCC12 (some centres undefined) | 23 | inactive | inactive | –
17 | CCCC(=O)O[C@@H]1[C@@H]2[C@@H](OC(C)=O)[C@]3(C)C(=O)[C@H]4[C@@H](OC(C)=O)C(C)(C)C[C@H]4[C@]3(C)C(=O)[C@@]2(OC(C)=O)C[C@@H]1C | -10.7 | inactive | inactive | –
18 | CC(C)=CCCC1(C)C=Cc2c(c(C)cc3c2[nH]c2ccccc23)O1 (centres undefined) | 2.29 | inactive | inactive | –
19 | CCC(C)/C=C(C)/C=C/c1cc2c(cn1)C(=O)C(C)(OC(C)=O)C(O)=C2Cl (centres undefined) | -6.11 | inactive | inactive | –
20 | CC/C=C\CCO[C@@H]1O[C@H](CO)[C@@H](O)[C@H](O)[C@H]1O | -18.3 | inactive | inactive | –
21 | CC1(C)CCC2(C(=O)O)C(O)CC3(C)C(=CCC4C5(C)CCC(OC6OC(CO)C(O)C(O)C6OC6OC(CO)C(O)C(O)C6OC6OCC(O)(CO)C6O)C(C)(C)C5CCC43C)C2C1 (centres undefined) | -18.3 | inactive | inactive | –
22 | Cc1ccccc1-n1c([C@H](C)Nc2nc(N)nc3nc[nH]c23)nc2cccc(C)c2c1=O | -15.2 | inactive | inactive | –
23 | CCC(NC(=O)CC(NC(=O)C(CO)NC(=O)C(CC)NC(=O)c1ccc[nH]1)c1ccccc1)C(=O)O (centres undefined) | 23.7 | inactive | inactive | –
